In PubChem BioAssay (NCI):
This is part of a sample that, as a whole, favours compounds with a hit. Of some 83,000 tested, about 20% had one in any assay.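 Cell lines were cultured in 96-well plates, exposed to a single compound concentration, and assessed for percent growth 48 hours later.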 Activity calls are given as the source filed them. How the source made its calls: active means growth percent below 10; inactive means the rest.

System: SK-MEL-2 melanoma
Assay: NCI-60 one-dose screen, 48 h (100 = growth as untreated, 0 = no growth, -100 = all killed)
Details: 10 µM unless noted

SMILES | growth
O=C(Nc1ccc(-n2ccc3c(NC(=O)c4ccccc4)ncnc32)cc1)c1ccc(Cl)c(C(F)(F)F)c1 | 34.7% (inactive)
CC12CCC3C(CCC4CC(O)CCC43C)C1C/C(=C/O)C(=O)O2 (centres undefined) | 104% (inactive)
O=C1/C(=C/c2cccc3cnccc23)Cc2cc(F)ccc21 | 94.6% (inactive)
CCc1c(C)c2cc(-n3c(-c4ccc(OC)cc4)csc3=N)c(O)c(C)c2oc1=O | 10.7% (inactive)
O=C(NCCNc1nccc(-c2c(-c3cccc(O)c3)nc3sccn23)n1)c1ccccc1O | 13.9% (inactive)
NC(CCCC(N)C(=O)c1ccccc1)C(=O)O (centres undefined) | 92.7% (inactive)
COc1ccc(-c2nnc(SCC(=O)N3CCN(c4cc5c(cc4F)c(=O)c(C(=O)O)cn5C4CC4)CC3)o2)cc1OC | 103% (inactive)
CC(C)(C)C(=O)/C=c1/[nH]c(=O)/c(=C/c2ccccc2O)s1 | 67.6% (inactive)
O=C1c2ccccc2OC=C(c2ccccc2)N1CCCCN1CCCCC1 | 69% (inactive)
CNCCCOc1c(Br)cc(CCNC(=O)/C(Cc2cc(Br)c(OC)c(Br)c2)=N/O)cc1Br | -54.7% (active)
COc1ccc(-c2nnc(SCC(=O)Nc3ccc(C(=O)/C=C/c4ccc(OC)c(OC)c4)cc3)o2)cc1 | 94.1% (inactive)
COc1cc(-c2nc(SCC(=O)Nc3ccc(C(C)=O)cc3)[nH]c(=O)c2C#N)cc(OC)c1OC | 35.9% (inactive)
O=C1OC(N(Cc2ccc(Cl)cc2)c2ccccc2)c2ccccc21 (centres undefined) | 94.4% (inactive)
O=C(NNC(=O)c1ccc([N+](=O)[O-])cc1)c1ccc([N+](=O)[O-])cc1 | 107% (inactive)
